In PubChem BioAssay AID1159580 (chemical genetic matrix, 2015):
Where “and” joins values, the source holds several entries; their conditions need not be identical. Equal values may be shown once. Out of some 5,500 compounds screened, about 2,000 (36%) were called active. Inconclusive results (about 18%) are left out. Rule as the data show it: active = normalized growth mostly below about 0.91 (no sharp cut-off); inconclusive = no clear call, values can overlap the other calls; inactive = mostly above about 0.92. The list shows a part of the results.

Assay: chemical genetic growth profiling, strain panel (AID 1159580);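 also: tested at 20 µM; growth read once vehicle control cultures reached saturation at 30 °C; 1 = growth at the plate median or of vehicle wells; lower values mean less growth of the strain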
Settings: growth OD

Measured: normalized growth

CN(C)CCC(c1ccc(Br)cc1)c1ccccn1 (centres undefined)
inactive: S. cerevisiae deletion strains, locus YKL009W, strain mrt4, active compounds read low 0.99 | S. cerevisiae deletion strains, locus YKL068W, active compounds read low 1.01 | S. cerevisiae deletion strains, locus YKL085W, strain MDH1 (second series), active compounds read low 1.02 | S. cerevisiae deletion strains, locus YKL085W, strain MDH1, active compounds read low 1.02 | S. cerevisiae deletion strains, locus YKL160W, strain elf1, active compounds read low 0.981 | S. cerevisiae deletion strains, locus YKL190W, strain CNB1, active compounds read low 0.995 | S. cerevisiae deletion strains, locus YKR001C, strain vps1, active compounds read low 0.964 | S. cerevisiae deletion strains, locus YKR026C, strain gcn3, active compounds read low 0.986 | S. cerevisiae deletion strains, locus YLL001W, strain dnm1, active compounds read low 0.998 | S. cerevisiae deletion strains, locus YLL026W, active compounds read low 0.987 | S. cerevisiae deletion strains, locus YLL041C, strain sdh2, active compounds read low 0.981 | S. cerevisiae deletion strains, locus YLR027C, strain aat2, active compounds read low 0.99 | S. cerevisiae deletion strains, locus YLR039C, strain RIC1, active compounds read low 0.999 | S. cerevisiae deletion strains, locus YLR058C, strain SHM2, active compounds read low 0.991 | S. cerevisiae deletion strains, locus YLR102C, strain apc9, active compounds read low 0.992 | S. cerevisiae deletion strains, locus YLR113W, strain HOG1, active compounds read low 1.01 | S. cerevisiae deletion strains, locus YLR221C, strain rsa3, active compounds read low 0.999 | S. cerevisiae deletion strains, locus YLR258W, strain gsy2, active compounds read low 0.969 | S. cerevisiae deletion strains, locus YLR262C, strain YPT6 (second series), active compounds read low 0.999 | S. cerevisiae deletion strains, locus YLR262C, strain YPT6, active compounds read low 1.03 | S. cerevisiae deletion strains, locus YLR268W, strain sec22, active compounds read low 0.956 | S. cerevisiae deletion strains, locus YLR320W, strain mms22, active compounds read low 1.03 | S. cerevisiae deletion strains, locus YLR330W, strain CHS5, active compounds read low 0.992 | S. cerevisiae deletion strains, locus YLR342W, strain FKS1 (second series), active compounds read low 0.985 | S. cerevisiae deletion strains, locus YLR342W, strain FKS1, active compounds read low 0.986 | S. cerevisiae deletion strains, locus YLR357W, strain rsc2, active compounds read low 0.972 | S. cerevisiae deletion strains, locus YLR370C, strain arc18, active compounds read low 0.982 | S. cerevisiae deletion strains, locus YLR371W, strain rom2, active compounds read low 0.989 | S. cerevisiae deletion strains, locus YLR384C, strain iki3, active compounds read low 0.989 | S. cerevisiae deletion strains, locus YLR418C, strain cdc73, active compounds read low 0.95 | S. cerevisiae deletion strains, locus YML016C, strain PPZ1, active compounds read low 0.986 | S. cerevisiae deletion strains, locus YML032C, strain rad52, active compounds read low 0.966 | S. cerevisiae deletion strains, locus YML120C, strain ndi1, active compounds read low 0.981 | S. cerevisiae deletion strains, locus YML124C, strain tub3, active compounds read low 0.987 | S. cerevisiae deletion strains, locus YMR058W, strain fet3, active compounds read low 1.01 | S. cerevisiae deletion strains, locus YMR078C, strain ctf18, active compounds read low 0.974 | S. cerevisiae deletion strains, locus YMR125W, strain sto1, active compounds read low 0.936 | S. cerevisiae deletion strains, locus YMR129W, active compounds read low 0.982 | S. cerevisiae deletion strains, locus YMR205C, strain PFK2, active compounds read low 0.997 | S. cerevisiae deletion strains, locus YMR223W, strain ubp8, active compounds read low 1.01 | S. cerevisiae deletion strains, locus YMR231W, strain pep5, active compounds read low 0.978 | S. cerevisiae deletion strains, locus YMR263W, strain SAP30, active compounds read low 0.976 | S. cerevisiae deletion strains, locus YMR307W, strain GAS1, active compounds read low 1.01 | S. cerevisiae deletion strains, locus YNL067W, strain RPL9B, active compounds read low 0.977 | S. cerevisiae deletion strains, locus YNL071W, strain lat1, active compounds read low 0.98 | S. cerevisiae deletion strains, locus YNL128W, strain TEP1, active compounds read low 0.988 | S. cerevisiae deletion strains, locus YNL153C, strain GIM3, active compounds read low 0.981 | S. cerevisiae deletion strains, locus YNL175C, strain NOP13, active compounds read low 1 | S. cerevisiae deletion strains, locus YNL183C, strain NPR1, active compounds read low 0.942 | S. cerevisiae deletion strains, locus YNL197C, strain WHI3, active compounds read low 1.01 | S. cerevisiae deletion strains, locus YNL209W, strain ssb2, active compounds read low 0.993 | S. cerevisiae deletion strains, locus YNL224C, strain SQS1, active compounds read low 1 | S. cerevisiae deletion strains, locus YNL233W, strain BNI4, active compounds read low 0.988 | S. cerevisiae deletion strains, locus YNL248C, strain rpa49, active compounds read low 0.952 | S. cerevisiae deletion strains, locus YNL250W, strain rad50, active compounds read low 0.978 | S. cerevisiae deletion strains, locus YNL271C, strain bni1, active compounds read low 0.984 | S. cerevisiae deletion strains, locus YNL298W, strain CLA4, active compounds read low 0.985 | S. cerevisiae deletion strains, locus YNL307C, strain MCK1, active compounds read low 0.989 | S. cerevisiae deletion strains, locus YNL322C, strain KRE1 (second series), active compounds read low 0.971 | S. cerevisiae deletion strains, locus YNL322C, strain KRE1, active compounds read low 0.991 and 1.02 | S. cerevisiae deletion strains, locus YNR049C, strain mso1, active compounds read low 0.968 | S. cerevisiae deletion strains, locus YNR052C, strain pop2, active compounds read low 0.989 | S. cerevisiae deletion strains, locus YOL006C, strain TOP1, active compounds read low 0.973 | S. cerevisiae deletion strains, locus YOL012C, strain htz1 0.603 | S. cerevisiae deletion strains, locus YOL147C, strain pex11, active compounds read low 0.983 | S. cerevisiae deletion strains, locus YOR001W, strain rrp6, active compounds read low 0.986 | S. cerevisiae deletion strains, locus YOR061W, strain CKA2, active compounds read low 0.99 | S. cerevisiae deletion strains, locus YOR069W, strain VPS5, active compounds read low 0.992 | S. cerevisiae deletion strains, locus YOR070C, strain gyp1, active compounds read low 0.99 | S. cerevisiae deletion strains, locus YOR080W, strain dia2, active compounds read low 0.975 | S. cerevisiae deletion strains, locus YOR083W, strain WHI5 (second series), active compounds read low 1.01 | S. cerevisiae deletion strains, locus YOR083W, strain WHI5, active compounds read low 0.928 | S. cerevisiae deletion strains, locus YOR106W, strain vam3, active compounds read low 0.966 | S. cerevisiae deletion strains, locus YOR136W, strain idh2, active compounds read low 1 | S. cerevisiae deletion strains, locus YOR144C, strain elg1, active compounds read low 0.99 | S. cerevisiae deletion strains, locus YOR184W, strain ser1, active compounds read low 0.98 | S. cerevisiae deletion strains, locus YOR231W, strain MKK1, active compounds read low 0.986 | S. cerevisiae deletion strains, locus YOR265W, strain rbl2, active compounds read low 0.99 | S. cerevisiae deletion strains, locus YOR270C, strain vph1, active compounds read low 0.981 | S. cerevisiae deletion strains, locus YOR290C, strain snf2, active compounds read low 0.97 | S. cerevisiae deletion strains, locus YOR316C, strain cot1, active compounds read low 0.987 | S. cerevisiae deletion strains, locus YPL051W, strain arl3, active compounds read low 0.991 | S. cerevisiae deletion strains, locus YPL055C, strain LGE1, active compounds read low 1 and 1.01 | S. cerevisiae deletion strains, locus YPL078C, strain atp4, active compounds read low 0.985 | S. cerevisiae deletion strains, locus YPL106C, strain sse1, active compounds read low 0.936 | S. cerevisiae deletion strains, locus YPL240C, strain hsp82, active compounds read low 0.991 | S. cerevisiae deletion strains, locus YPL241C, strain CIN2, active compounds read low 0.992 and 1.01 | S. cerevisiae deletion strains, locus YPL256C, strain CLN2, active compounds read low 0.96 | S. cerevisiae deletion strains, locus YPR119W, strain clb2, active compounds read low 0.998 | S. cerevisiae deletion strains, locus YPR141C, strain kar3, active compounds read low 0.979 | S. cerevisiae deletion strains, locus YPR163C, strain tif3, active compounds read low 0.987 | S. cerevisiae deletion strains, locus YPR167C, strain met16, active compounds read low 0.987 | S. cerevisiae deletion strains, strain wtn01, active compounds read low 0.95 | S. cerevisiae strains, strain wild type, active compounds read low 0.987
